Screens: PubChem, The Scripps Research Institute Molecular Screening Center
ssDAF12 agonist = activates DAF-12 receptor from parasite S. stercoralis; 1% of 370,000 active; activation, % at 6.8 µM; AID 652126; HEK293 ssDAF-12/GRIP1 lit1-tk-luc reporter, luminescence; % of 3 µM dafachronic acid response;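 active = activation above the mean over all tested compounds plus 3 SD, cut at about 0.9% in these data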;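 note: 0% = DMSO-only wells and 100% = 3 µM delta7-dafachronic acid wells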
hcDAF-12 act = activators of H. contortus DAF-12 nuclear receptor. HEK293 hcDAF-12 lit1-tk-luc reporter, luminescence; 0% DMSO, 100% Δ7-dafachronic acid. AID 652067. 1.4% of 370,000 active. activation, % at 6.8 µM;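 active = activation above the mean of all tested compounds plus 3 SD, cut at about 5.5% in these data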;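 note: 100% = response to 3 µM Δ7-dafachronic acid high control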
DAX1 inh-1 = inhibitors of DAX1 repression of SF-1 activated StAR promoter | HEK293T StAR-luciferase reporter, SF-1/DAX-1 repression relief | inhibition, % at 6.8 µM | 1.1% of 370,000 active;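 active = inhibition above the mean over all tested compounds plus 3 SD, cut at about 3.6% in these data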;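 note: 0% = DAX-1 cells with DMSO and 100% = cells lacking DAX-1 with DMSO; higher inhibition means more luminescence from relief of DAX-1 repression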
hgDAF12 agonist = agonists of H. glycines DAF-12 nuclear receptor; AID 687014; activation, % at 6.8 µM; HEK293 GAL4-hgDAF12 UAS-luciferase reporter, agonist luminescence; normalized to butyrate control; 1.8% of 370,000 active;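 active = activation above a cutoff set at the mean of all screened compounds plus 3 SD, cut at about 10% in these data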;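 note: 0% = DMSO wells and 100% = sodium butyrate wells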
DAX1 inh-2 = inhibits human nuclear receptor DAX1; P51843; HEK293 Gal4-DAX1 luciferase reporter, luminescence; inhibition, % at 6.75 µM; 0.99% of 340,000 active;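 active = inhibition above the mean over all tested compounds plus 3 SD, cut at about 4.2% in these data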;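 note: 0% = DAX1-transfected cells with DMSO and 100% = empty-vector control cells with DMSO; inhibition shows as a rise in luminescence from relieved DAX1 repression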
Target sequence (P51843 207-470 limits assumed): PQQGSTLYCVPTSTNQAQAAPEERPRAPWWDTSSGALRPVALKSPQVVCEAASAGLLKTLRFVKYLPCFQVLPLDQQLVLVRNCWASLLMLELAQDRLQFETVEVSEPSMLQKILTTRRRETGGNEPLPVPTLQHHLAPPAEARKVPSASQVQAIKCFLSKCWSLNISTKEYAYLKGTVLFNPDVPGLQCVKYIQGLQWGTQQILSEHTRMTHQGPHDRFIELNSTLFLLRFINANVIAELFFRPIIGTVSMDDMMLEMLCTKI
SMARCA2 act = SMARCA2 function activation, primary screen. MG213 cells, MMTV-luciferase reporter, dexamethasone, overnight. AID 652017. 1% of 370,000 active. activation, % at 9.1 µM; in the data active = activation above about 7.8%;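 note: 0% = vehicle wells and 100% = reference activator wells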
hgDAF12 ag = confirmation of H. glycines DAF-12 agonists; shares compounds with hgDAF12 agonist; HEK293 GAL4-hgDAF12 luciferase reporter, agonist mode; percent of butyrate response; activation, % at 6.8 µM; 80% of 3,300 active; AID 743050;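 active = mean activation over triplicate wells above the hit cutoff derived from the earlier primary screen, cut at about 11% in these data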;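 note: 0% = DMSO low control and 100% = 2 mM sodium butyrate high control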
LXRb DAF12 ctr = counter-screen for DAF-12 agonists: agonists of human LXR-beta; shares compounds with hgDAF12 agonist; HEK293 Gal4-LXR luciferase reporter, 24 h; activation, % at 6.8 µM; 3,300 tested, under 10 active;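 active = mean activation of the triplicate above a set limit carried over from the primary screen, none filed active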
* = called active by the depositor; · = no result given. This is a sample that favours compounds with a hit; in the whole collection about 4.8% have one here.

SMILES | ssDAF12 agonist | hcDAF-12 act | DAX1 inh-1 | hgDAF12 agonist | DAX1 inh-2 | SMARCA2 act | hgDAF12 ag | LXRb DAF12 ctr
CCOC(=O)c1sc(Nc2nc3c(F)cccc3s2)cc1C | 0 | 5 | 0 | 16* | 0 | -1 | 13* | 0
O=C(O)c1cccc(N/N=C/C2=C(Cl)c3cc(Cl)ccc3SC2)c1 | 1.4* | 5 | 4 | 16* | 0 | 6 | 19* | 1
O=C(OCCOc1ccccc1)c1n[nH]c2ccccc12 | -1 | 1 | 2 | 15* | 3 | 7 | 13* | 1
O=C(Nc1nc2cc3c(cc2s1)OCO3)c1cccc(N2C(=O)CCC2=O)c1 | -1 | -1 | 1 | 3 | 4 | 4 | · | ·
COc1cccc(-c2nc(N3CCCCC3C)c3ccccc3n2)c1O (configuration not stated) | -1 | 4 | -1 | 5 | -1 | -4 | · | ·
O=c1nc(N/N=C/c2c[nH]c3ccccc23)cn[nH]1 | 1 | 4 | 3 | 17* | -1 | 5 | 13* | 1
COc1ccc(S(=O)(=O)c2ccc(OC)cc2)cc1 | -1 | 0 | -1 | -1 | 0 | -2 | · | ·
CCOC(=O)c1ccc2nc3c(cc2c1)CCS3 | 0 | 2 | 0 | 16* | 1 | 2 | 11* | 0
CCOC(=O)c1sc(NC(=O)c2ccccc2)cc1C | 0 | 3 | 1 | 17* | 1 | 4 | 13* | 1
CN1CCc2c(sc3nc(SCC(N)=O)n(-c4ccc(Cl)cc4)c(=O)c23)C1 | 1 | 4 | -1 | 2 | 1 | -1 | · | ·
O=C(Nc1cccc(O)c1)c1cc(-c2cccs2)on1 | 0 | 3 | 3 | 15* | 1 | 7 | 21* | 0
O=C(N/N=C/c1ccc(Br)o1)c1ccc2c(c1)OCCO2 | 0 | 3 | 2 | 16* | 1 | 7 | 11* | 1
COC(=O)Cc1nnn2c1CC(OC)c1ccccc1-2 (configuration not stated) | 0 | 4 | 0 | 3 | · | 3 | · | ·
C/C(=N\O)c1ccc(N2C(=O)C3CC=C(Cl)CC3C2=O)cc1 (configuration not stated) | 0 | 4 | 4 | 14* | 5.0* | 7 | 15* | 1
O=C(Nc1ccon1)c1ccc(N2CCCCC2)c([N+](=O)[O-])c1 | 0 | 3 | 2 | 15* | 2 | 5 | 17* | 1
O=C(Nc1ccc(OC(F)(F)F)cc1)Nc1nc2ncccn2c1-c1ccc(C(F)(F)F)cc1 | 0 | -1 | 0 | -1 | · | -1 | · | ·
CCCCc1cc(=O)oc2c(CN(CC)CC)c(O)c(Cl)cc12 | -2 | -2 | 0 | 0 | 1 | 2 | · | ·
O=C(CN1CCN(C(=O)c2cc(C3CC3)nn2-c2ccccc2)CC1)Nc1ccc(F)cc1 | -1 | -1 | -1 | 15* | 0 | -6 | -3 | 0
Cc1ccc(NC(=O)CCNC(=O)c2ccccc2Cl)nc1 | -1 | 1 | -1 | -1 | 3 | 3 | · | ·
O=C(Nc1ccon1)c1ccc(Br)s1 | -1 | 0 | -1 | 2 | 0 | 0 | · | ·
COc1ccccc1N1CCN(c2ccc3ccccc3n2)CC1 | 0 | 6.0* | 3 | 14* | 2 | 4 | 15* | 1
Cc1ccc2nc(-c3ccc(NC(=S)NCCC(C)C)cc3)sc2c1 | 0 | 4 | 3 | 14* | 2 | 3 | 15* | 1
Cc1cc(C)c2sc(N)nc2c1 | -1 | -2 | -1 | 14* | -1 | -5 | 1 | 0
N#Cc1c(N2CCCCC2)nc(N)c2c(N)nc3c(c12)CC(CCl)O3 (configuration not stated) | -3 | -3 | -2 | -5 | -2 | -3 | · | ·
CC(=Nc1ccc(Br)cc1)c1sc2ccccc2c1O | 0 | 6.0* | 2 | 13* | 4 | 2 | 21* | 1
SMILES | ssDAF12 agonist | hcDAF-12 act | DAX1 inh-1 | hgDAF12 agonist | DAX1 inh-2 | SMARCA2 act | hgDAF12 ag | LXRb DAF12 ctr
CCCOC(=O)c1ccc(NC(=O)COC)cc1 | -1 | 0 | 0 | 5 | 0 | 4 | · | ·
C[C@H](CO)N1C[C@H](C)[C@@H](CN(C)Cc2ccccc2)Oc2ccc(NC(=O)CCCCCC(=O)Nc3ccccc3N)cc2C1=O | -1 | 3 | 2 | 16* | 3 | -1 | 9 | 0
O=C(Nc1nccs1)c1cccnc1 | -1 | 0 | 0 | 0 | 0 | 2 | · | ·
O=C(N/N=C/c1ccccc1)c1n[nH]c2c1CCCC2 | 1.1* | 2 | 3 | 17* | -1 | 7 | 16* | 1
Oc1cccc(/C=N\Nc2nncc(-c3ccccc3)n2)c1 | 0 | 3 | 1 | 16* | 1 | 4 | 12* | 1
CC(C)(C)C(=O)NC(=O)Nc1ccccc1C(F)(F)F | -1 | -1 | 0 | -1 | 2 | -2 | · | ·
COc1cc(OC)cc(C(=O)Nc2ccc([N+](=O)[O-])cn2)c1 | -1 | -2 | 0 | 0 | -1 | -1 | · | ·
O=C(NCCc1ccccc1)c1ccc2nc(N3CCOCC3)sc2c1 | -1 | -2 | 1 | 14* | 0 | -2 | 0 | 0
Cc1sc(NC(=S)Nc2ccc(F)cc2)c(C(N)=O)c1C | -1 | 2 | 0 | 1 | 0 | -3 | · | ·
O=C(NC1=NCCS1)c1ccc(Br)s1 | 0 | 6.0* | 3.8* | 14* | 3 | 8 | 13* | 1
CCC[C@H]1[C@@H](OC(=O)NCc2ccc(C(F)(F)F)cc2)CC[C@@]23CCCN2C(=O)CCC[C@@H]13 | -2 | -4 | · | -3 | · | · | · | ·
COc1cc(OC)cc(C(=O)NCCN2C(=O)C3C4C=CC(C4)C3C2=O)c1 (configuration not stated) | -1 | -1 | -1 | -2 | · | 1 | · | ·
C/C(CCc1ccccc1)=N\NC(=O)c1ccccc1 | 0 | 1 | 2 | 14* | 1 | 5 | 3 | 0
O=C(Nc1cccc([N+](=O)[O-])c1)c1[nH]ncc1Cl | -1 | 4 | 1 | 14* | 0 | 4 | 9 | 1
CN(C)c1ccc(/C=C/C(=O)c2ccc(O)cc2)cc1 | 0 | 4 | 3.7* | 19* | 5.5* | 4 | 14* | 1
CC(C)(C)NC(=S)NCCc1ccccc1 | 1 | 5 | 3 | 14* | 3 | 3 | 11* | 0
COC(=O)CCc1sc(Nc2ccccc2)nc1-c1ccc(OC)cc1 | 0 | 3 | 2 | 14* | 2 | 9.7* | 13* | 0
O=C(/C=C/Nc1ccc(Cc2ccc(N/C=C/C(=O)C(F)(F)F)cc2)cc1)C(F)(F)F | 0 | 5 | 2 | 13* | 2 | 2 | 1 | 0
